The results in this text go back to PubChem BioAssay AID504444 (National Center for Advancing Translational Sciences (NCATS), 2011).

“And” between values parts separate entries of the source, which are not always exact repeats. Identical values can stand only once. About 7,500 (2.1%) of roughly 360,000 compounds were called active. Entries that show only a call come without a potency. Inconclusive results (about 20%) are left out. Calls come from the whole dose curve; as a rule, active = well fitted inhibition curve with a large enough effect; inconclusive = small, poorly fitted or top-dose-only effect, or effect the other way; inactive = flat fitted curve, though single readings scatter. This excerpt belongs to a sample that is enriched for actives. Some compounds were tested as several samples or in several runs, with calls that do not always agree.
Potency is the fitted concentration of half-maximal effect.

A short description of this test: Nrf2 qHTS screen for inhibitors. Note: nearly all actives have a fitted effect of over 60% in size. The note with it: A549 ARE-Fluc reporter, luciferase luminescence, 18-24 h; series mostly up to 46 µM. Put shortly:
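A549 ARE_Fluc cells, 5000/well, 5% FBS OPTI-MEM; compounds in dose-response, 18-24 h at 37 °C/5% CO2; CellTiter-Fluor viability read (Ex 405/Em 525), then BugLite luciferase luminescence = Nrf2 activity.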
For `Cc1ccc(NS(=O)(=O)c2cc3c(cc2Br)NC(=O)CO3)cc1C`, the Potency result was “inactive”.
As to `CN(C)c1nc(N)nc(CSc2nnnn2-c2cccc3ccccc23)n1`, the Potency is 6.51 µM (active).
Take `Cc1ccc(-c2nnc3ccc(SCC(N)=O)nn23)cc1`: the Potency entry was “inactive”.
Same read-out and setting: the same measure for `CCCOC(=O)c1[nH]c2c(c1C)C(=O)CC(c1cccs1)C2` (configuration not stated): “inactive”; for `CCc1nn(CC(=O)N2CCN(c3cc(C)ccc3C)CC2)c(=O)c2cc3occc3n12`: “inactive”; for `COc1ccc(CNC(=O)C[C@H]2C[C@H](C(=O)N3CCOCC3)[C@@]3(CCC4CCCC4)c4[nH]c5ccc(Cl)cc5c4CCN3C2=O)cc1OC`: 13 µM (active).
The same measure, in the same setting: the same measure for `CCCc1nc2c(c(=O)c3ccccc3n2C)c(=O)n1-c1cc(C)cc(C)c1`: “inactive”.
Still for that read-out and setting: under `Cc1ccc2nc(-c3ccc(O)cc3)c(Nc3ccc4c(c3)OCO4)n2c1` stands “inactive”; under `CCCSc1ccc([C@H]2N[C@@](Cc3ccccc3)(C(=O)OC)[C@H]3C(=O)N(C)C(=O)[C@@H]23)cc1`, “inactive”.
For the molecule `CC(C)(C)c1ccc(S(=O)(=O)Nc2ccc(O)c(Sc3nc4ccccc4s3)c2)cc1`, the Potency entry was “inactive”.
Regarding `Cc1cccc(C=CC(=O)c2ccc(Cl)cc2)c1`, the Potency entry was “inactive”.
On the same count and under the same terms, the same measure for `CC(=O)Nc1ccc(NC(=O)C2CCCN(S(=O)(=O)c3ccc4c(c3)CCCC(=O)N4)C2)cc1` (configuration not stated): “inactive”; for `CSc1ccc(CN2C(=O)NC3(CCCCCC3)C2=O)cc1`: 18.4 µM (active).
The same measure, in the same setting: under `CC(C)(C)OC(=O)N(Cc1ccccc1)Cc1ccc(OCc2cccc(NC(=O)c3ccccc3)c2)cc1` stands “inactive”; under `O=C(NNC(=S)Nc1ccccc1)c1cccc(S(=O)(=O)N2CCOCC2)c1`, “inactive”.
With `Cc1ccc(C(=O)NCCSc2c(C)[nH]c3ccccc23)cc1C`, the activity change, negative = inhibition was -4.57% [at 9.27 µM] (inactive).
For the molecule `CSCCC(NC(=O)COc1ccccc1)C(=O)OCc1ccc(Cl)cc1` (configuration not stated), the Potency result was “inactive”.
As to `CCOC(=O)c1c(-c2ccccc2)oc2ccc(OCC(N)=O)cc12`, the Potency result was “inactive”.
Still for that read-out and setting: the same measure for `COc1ccc(-c2ccc3c(c2)C2CC3CCN2CCC#N)cc1` (configuration not stated): “inactive”; for `NC(=O)c1sc2nc3c(c(-c4ccccc4)c2c1N)CCC3`: 9.2 µM (active).
Still for that read-out and setting: the same measure for `O=C(NC(c1ccco1)c1cc(Cl)c2cccnc2c1O)c1ccccc1` (configuration not stated): “inactive”; for `CCc1ccc(Oc2coc3cc(O)ccc3c2=O)cc1`: 7.31 µM (active).
On the same count and under the same terms, the same measure for `O=[N+]([O-])c1ccccc1/C=C/CN1CCCC(CO)C1` (configuration not stated): “inactive”; for `C=CCNc1scc(-c2ccccc2)[n+]1CC=C`: “inactive”; for `COc1ccc(S(=O)(=O)N/N=C\c2ccc(OC)c(COc3ccc(C)cc3[N+](=O)[O-])c2)cc1`: “inactive”.
For `O=C(CCCCCCCC(=O)N1CCCCC1)N1CCCCC1`, the Potency entry was “inactive”.
On the same count and under the same terms, under `COc1ccc2[nH]c3c(c2c1)CCN1C(=O)C(CC(=O)NCCCN(C)C)C[C@H](C(=O)N2CCOCC2)[C@@]31CCC1CCCC1` (some centres not stated) stands “inactive”; under `COc1ccc(CNC(=O)C(NS(=O)(=O)c2cccc3nsnc23)C(C)C)cc1` (configuration not stated), “inactive”; under `COC1C(CO)OC(n2cnc3c(=S)nc(N)[nH]c32)C1O` (configuration not stated), “inactive”.
On the same count and under the same terms, under `CCN1CCC(N(Cc2ccc(F)cc2)C(=O)Nc2cc(C)ccc2C)CC1` stands “inactive”.
Still for that read-out and setting: the same measure for `COc1ccc(CCNC(=O)c2cnc3sc(N4CCCCCC4)nn3c2=O)cc1OC`: “inactive”; for `O=C(COC(=O)C1CCCO1)Nc1nc(-c2ccc(F)cc2)cs1` (configuration not stated): “inactive”; for `Cc1cc(-c2ccc(C)c(S(=O)(=O)Nc3ccc(S(N)(=O)=O)cc3)c2)on1`: “inactive”.
As for `CCCCN(C(=O)c1cccc(N2C(=O)c3ccccc3C2=O)c1)c1c(N)n(CCCC)c(=O)[nH]c1=O`, the Potency entry is “inactive”.
Turning to `COc1ccc(-c2cn3nc(N4CCC(C(=O)Nc5cccc(C)c5C)CC4)sc3n2)cc1`, the Potency entry was “inactive”.
The same measure, in the same setting: under `CCS(=O)(=O)c1nc(S(=O)(=O)c2ccc(C)cc2)c(NCc2ccc(Cl)cc2)s1` stands “inactive”.
On the same count and under the same terms, under `COC(=O)[C@]1(Cc2ccccc2)N[C@H](CN(C)S(=O)(=O)c2ccc(OC(F)(F)F)cc2)[C@@H]2C(=O)N(Cc3ccccc3)C(=O)[C@@H]21` stands “inactive”; under `CC1=NN(c2ccccc2)C(=O)C1C(=O)c1ccc([N+](=O)[O-])cc1` (configuration not stated), 25.9 µM (active); under `COc1cc(F)c(S(=O)(=O)N2CCCN(S(=O)(=O)c3ccc(N)cc3)CC2)c(F)c1`, “inactive”.
In the case of `COc1ccccc1Nc1c2c(nc3ccc(NC(=O)/C=C/c4cc(OC)c(OC)c(OC)c4)cc13)CCCC2`, the activity change, negative = inhibition was 4.54% [at 9.27 µM] (inactive).
With `COc1ccc(NS(=O)(=O)c2cccc(C(=O)NCCc3ccc(S(N)(=O)=O)cc3)c2)cc1`, the Potency entry was “inactive”.
With `CCOc1ccc(C2C(C(=O)Nc3ccc(Cl)cc3)=C(C)Nc3nc(C(F)(F)F)nn32)cc1` (configuration not stated), the Potency result was “inactive”.
Still for that read-out and setting: the same measure for `COc1ccc(C(=O)NC(=S)NNC(=O)CCc2ccccc2)cc1`: 7.31 µM (active).
Same read-out and setting: the same measure for `Cc1cccc(C)c1NC(=S)N1CCCCCC1`: “inactive”.
Same read-out and setting: the same measure for `O=C(c1ccc(F)cc1)N1CCCC(c2nc(-c3cccs3)no2)C1` (configuration not stated): “inactive”; for `CCCCNC(=O)CN1C(=O)NC(Cc2ccccc2)(Cc2ccccc2)C1=O`: “inactive”.
As for `COc1cc(/C=N/Nc2nc3ccccc3s2)ccc1O`, the Potency entry is “inactive”.
For the molecule `CCCNS(=O)(=O)c1ccc(CCC(=O)N2CCCC2)cc1`, the Potency result is “inactive”.
Still for that read-out and setting: under `COCCNC(=O)c1ccc(N2CCC3(CC2)OCCO3)c([N+](=O)[O-])c1` stands “inactive”.
In the case of `COc1ccc(NC(=O)NC(C)c2c(-n3cccc3)sc(C)c2C)cc1OC` (configuration not stated), the Potency was 20.6 µM (active).
On the same count and under the same terms, the same measure for `NS(=O)(=O)c1ccc(NC(=O)COC(=O)c2c3c(nc4ccccc24)/C(=C\c2ccc4c(c2)OCO4)CCC3)cc1`: “inactive”; for `COc1cccc2oc(CCc3ccccc3)cc(=O)c12`: “inactive”; for `O=C(C1CCN(S(=O)(=O)c2cccs2)CC1)N1CCCCCC1`: “inactive”.
Turning to `O=C(CN1C(=O)c2ccccc2S1(=O)=O)NC1CCCCC1`, the Potency entry is “inactive”.
In the case of `CC1Sc2ccc(S(=O)(=O)CCC(=O)NCc3ccccc3Cl)cc2NC1=O` (configuration not stated), the Potency result was “inactive”.
Still for that read-out and setting: the same measure for `O=C(CCCC(=O)N1CCN(c2cccc(Cl)c2)CC1)c1ccccc1`: “inactive”.
Still for that read-out and setting: under `O=C(C[C@H]1C[C@H](C(=O)N2CCOCC2)[C@@]2(CCC3CCCC3)c3[nH]c4ccc(Cl)cc4c3CCN2C1=O)NCc1ccco1` stands 20.6 µM (active).
Turning to `O=C1C=C(c2cccc(Cl)c2)C[C@@H](c2ccc(F)cc2)C1`, the Potency entry was “inactive”.
Still for that read-out and setting: the same measure for `Cc1ccc(NC(=O)C2CC2)cc1S(=O)(=O)N1CCOCC1`: “inactive”.
Same read-out and setting: the same measure for `CC(=O)Nc1ccc(S(=O)(=O)Nc2nc(-c3ccc(C(C)(C)C)cc3)cs2)cc1`: “inactive”; for `CCc1ccc(Oc2coc3cc(OC(=O)c4cc5ccccc5oc4=O)ccc3c2=O)cc1`: 4.61 µM (active); for `COc1cc(C(=O)NCC(c2ccco2)N2CCCC2)ccc1OCc1ccccc1` (configuration not stated): “inactive”.
`O=C(Nc1ccc(S(=O)(=O)N2CCCCCC2)cc1)c1c(F)cccc1F`: the Potency entry was “inactive”.
Same read-out and setting: the same measure for `Oc1ccc(-c2nc3ccccc3nc2-c2ccc(O)cc2O)c(O)c1`: “inactive”.
Still for that read-out and setting: the same measure for `Cc1cccc(CSc2nc3ccncc3n2CC(=O)N(C)C2CCCCC2)c1`: “inactive”; for `C[n+]1ccc(/C=C/c2c[nH]c3ccccc23)cc1`: 0.82 µM (active).
Still for that read-out and setting: the same measure for `O=S(=O)(c1ccc(Br)cc1)c1nnn2c1nc(NC1CCCCCC1)c1sccc12`: “inactive”; for `Cc1ccc(C)c(OCC(=O)Nc2sc3c(c2C#N)CCCC3)c1C`: “inactive”.
For the molecule `Oc1ccc(Cl)cc1C1C=C(c2ccc3c(c2)OCO3)NC(c2ccc(F)c(Br)c2)N1` (configuration not stated), the Potency entry is “inactive”.
Consider `CCCN(CCC)CCCNC(=O)Cn1cc2c(n1)-c1c(oc(C(=O)N3CCCC3)c1C)CC2`, for which the Potency entry is “inactive”.
On the same count and under the same terms, under `Cc1cccc(-n2ncc3c(=O)[nH]c(SCC(=O)Nc4cc(C)on4)nc32)c1` stands “inactive”; under `COc1cccc(CN2CCc3nc(SCC(=O)Nc4ccccc4)[nH]c(=O)c3C2)c1`, “inactive”; under `Cc1n[nH]c(C)c1S(=O)(=O)N1CCCC(C(=O)Nc2ccc(Br)cc2)C1` (configuration not stated), “inactive and 14.6 µM (active)”.
The same measure, in the same setting: under `CCN1CCC2(CC1)N=C(c1ccc(F)cc1)C(=S)N2C(=O)c1ccc(C)cc1` stands 16.4 µM (active); under `O=C(Nc1cccc(C(=O)NC2CC2)c1)c1ccc(F)c(S(=O)(=O)N2CCOCC2)c1`, “inactive”.
The same measure, in the same setting: the same measure for `Cc1c(Cl)cccc1-c1ccc(CNCCCSc2nnnn2C)o1`: “inactive”.
As to `CCC(=O)N1CCc2cc(S(=O)(=O)NC(Cc3ccccc3)C(=O)NCc3ccccc3)ccc21` (configuration not stated), the Potency result was “inactive”.
The same measure, in the same setting: under `OCCNc1ncnc2oc(-c3ccco3)c(-c3ccco3)c12` stands “inactive”; under `Cc1nn(Cc2ccc(F)cc2)c(C)c1NC(=O)c1cc(CC(C)C)on1`, 20.6 µM (active); under `Cc1ccc(SCC(=O)N2CCN(c3ccc(F)cc3)CC2)cc1`, “inactive”.
The same measure, in the same setting: under `O=c1[nH]c(N2CCN(Cc3ccc4c(c3)OCO4)CC2)nc2c1CCCC2` stands “inactive”; under `O=C(Nc1ccncc1)Nc1ccc(F)cc1`, “inactive”; under `N#Cc1cc([N+](=O)[O-])ccc1Oc1cccc(/C=N/NC(=O)c2ccc(Cl)cc2)c1`, 5.8 µM (active).
Still for that read-out and setting: under `Cc1ccc(Nc2c(-c3ccc(Cl)cc3)nc3sccn23)c(C)c1` stands “inactive”.
For the molecule `Cc1oc(C)c2c(=O)cc(-c3ccc4c(c3)OCO4)cc(OC(=O)c3ccc(Cl)cc3)c12`, the Potency result was “inactive”.
Same read-out and setting: the same measure for `CC(OC(=O)c1cc2ccccc2[nH]1)C(=O)N(C)c1ccccc1` (configuration not stated): “inactive”.
Still for that read-out and setting: the same measure for `CCOc1cccc(NC(=O)CSc2ncc(-c3ccc(Cl)cc3)[nH]2)c1`: “inactive”.
As for `O=C(NCc1ccccc1)c1cccc(NC(=O)N2CCSc3ncccc32)c1`, the Potency result was “inactive”.
The same measure, in the same setting: the same measure for `Cc1nc(N2CCN(c3ccccn3)CC2)c2c(C)c(C(=O)Nc3ccc(F)c(Cl)c3)sc2n1`: 16.4 µM (active); for `Cc1ccc(N2CC(C(=O)Nc3ccc(S(=O)(=O)N4CCCC4)cc3)CC2=O)cc1C` (configuration not stated): “inactive”.
Still for that read-out and setting: under `Cc1ccc(C)n1NC(=O)c1ccc([N+](=O)[O-])cc1` stands “inactive”; under `O=c1ccn(Cc2ccccc2Cl)cc1`, “inactive”; under `COc1cc(C(=O)CCc2ccc3c(c2)OCO3)cc(OC)c1OC`, “inactive”.
Consider `CC1(C)CCc2cc(S(=O)(=O)N3CCN(c4nc(-c5cccs5)nc5ccccc45)CC3)ccc2O1`, for which the Potency result was “inactive”.
Same read-out and setting: under `COc1cccc(-c2nc(CS(=O)(=O)CC(=O)N3CCN(c4cc(C)ccc4C)CC3)c(C)o2)c1` stands 2.59 µM (active); under `COc1ccc2cc(C3=CC(=O)C[C@H](c4ccc5c(c4)OCO5)C3)ccc2c1`, “inactive”; under `COc1ccccc1CNC(=O)c1ccc(CS(=O)(=O)c2ccccc2)o1`, “inactive”.
